This passage reports binding signal results from publication PMC5700166.

Assay in all cases: protein-binding microarray (PBM); PBM: ~300 nM protein, 6 mM HEPES pH 7.8, 80 mM KCl, 0.5 mM EDTA, 0.5 mM EGTA, 6% glycerol, 35 ng/ul poly-dIdC, 1% milk, 1 h, room temperature; Ap Aiptasia and Nv Nematostella (sea anemones) / Co Capsaspora / Aq Amphimedon (sponge) / Dm Drosophila / Hu human; RHD is the Rel homology domain; high values mean tight binding
Common to all, as to details: dsDNA, one strand shown

One experiment concerns the target T1, GST-Ap-NF-kB RHD (Exaiptasia pallida (Aiptasia), UniProt A0A913YAJ5 2-422).
T1 sequence: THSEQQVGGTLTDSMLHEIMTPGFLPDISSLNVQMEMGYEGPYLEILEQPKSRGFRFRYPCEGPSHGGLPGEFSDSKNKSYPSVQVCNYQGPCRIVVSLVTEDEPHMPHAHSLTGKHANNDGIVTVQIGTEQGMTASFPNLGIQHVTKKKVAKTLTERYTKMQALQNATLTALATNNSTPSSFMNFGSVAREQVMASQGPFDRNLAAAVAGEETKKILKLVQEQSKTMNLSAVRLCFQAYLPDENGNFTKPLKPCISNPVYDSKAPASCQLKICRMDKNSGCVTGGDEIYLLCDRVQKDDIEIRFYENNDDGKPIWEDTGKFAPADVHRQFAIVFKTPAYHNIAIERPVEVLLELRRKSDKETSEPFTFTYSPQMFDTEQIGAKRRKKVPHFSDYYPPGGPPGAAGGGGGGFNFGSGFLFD

For experiment [1], the target named is T2, GST-Nv-NF-kB (Cys allele) (Nematostella vectensis, UniProt E5G601 2-411).
T2 sequence: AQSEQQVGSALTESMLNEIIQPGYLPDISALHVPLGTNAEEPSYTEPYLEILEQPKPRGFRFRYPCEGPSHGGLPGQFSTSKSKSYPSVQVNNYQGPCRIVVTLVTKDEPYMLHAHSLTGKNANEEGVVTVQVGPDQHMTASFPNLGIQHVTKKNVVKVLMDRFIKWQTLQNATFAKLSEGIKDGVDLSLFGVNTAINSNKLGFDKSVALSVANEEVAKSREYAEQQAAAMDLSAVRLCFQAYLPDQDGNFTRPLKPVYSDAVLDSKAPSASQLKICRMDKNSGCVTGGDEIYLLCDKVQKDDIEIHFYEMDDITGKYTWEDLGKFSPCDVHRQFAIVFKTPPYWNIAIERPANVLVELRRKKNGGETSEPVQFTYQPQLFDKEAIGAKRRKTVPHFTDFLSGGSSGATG

For experiment [2], the target named is T3, GST-Nv-NF-kB (Ser allele) (Nematostella vectensis, UniProt A7UNT2 2-411).
T3 sequence: T2 sequence with Q21R, C66S, S207N, E215Q, V217A, E225K, A268E, D399E

The target of the next experiment is T4, GST-Co-NF-kB (Capsaspora owczarzaki, UniProt F1ARL5 200-546).
T4 sequence: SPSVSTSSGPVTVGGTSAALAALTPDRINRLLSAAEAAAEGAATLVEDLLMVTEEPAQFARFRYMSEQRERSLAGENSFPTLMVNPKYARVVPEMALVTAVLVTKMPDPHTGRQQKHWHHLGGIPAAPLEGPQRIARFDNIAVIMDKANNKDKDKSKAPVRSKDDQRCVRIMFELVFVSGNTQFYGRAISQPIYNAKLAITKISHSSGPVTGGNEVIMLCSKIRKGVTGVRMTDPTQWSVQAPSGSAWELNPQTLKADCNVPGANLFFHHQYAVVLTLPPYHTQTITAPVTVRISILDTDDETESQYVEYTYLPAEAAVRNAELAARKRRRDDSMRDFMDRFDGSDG

The target in another experiment is T5, GST-Dm-Relish (Drosophila melanogaster, UniProt Q94527 99-473).
T5 sequence: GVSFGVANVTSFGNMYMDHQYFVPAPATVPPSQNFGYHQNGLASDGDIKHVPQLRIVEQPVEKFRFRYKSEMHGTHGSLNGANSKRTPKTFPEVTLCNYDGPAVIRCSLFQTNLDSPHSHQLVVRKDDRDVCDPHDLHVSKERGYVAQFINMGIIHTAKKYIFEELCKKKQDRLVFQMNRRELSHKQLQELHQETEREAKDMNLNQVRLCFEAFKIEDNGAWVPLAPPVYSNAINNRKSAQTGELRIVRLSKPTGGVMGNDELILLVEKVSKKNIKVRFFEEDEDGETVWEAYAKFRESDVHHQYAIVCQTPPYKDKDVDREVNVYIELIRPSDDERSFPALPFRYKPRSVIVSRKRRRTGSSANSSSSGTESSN

Another experiment has as its target T6, GST-Aq-NF-kB (Amphimedon queenslandica, UniProt A9Y5G7 2-389).
T6 sequence: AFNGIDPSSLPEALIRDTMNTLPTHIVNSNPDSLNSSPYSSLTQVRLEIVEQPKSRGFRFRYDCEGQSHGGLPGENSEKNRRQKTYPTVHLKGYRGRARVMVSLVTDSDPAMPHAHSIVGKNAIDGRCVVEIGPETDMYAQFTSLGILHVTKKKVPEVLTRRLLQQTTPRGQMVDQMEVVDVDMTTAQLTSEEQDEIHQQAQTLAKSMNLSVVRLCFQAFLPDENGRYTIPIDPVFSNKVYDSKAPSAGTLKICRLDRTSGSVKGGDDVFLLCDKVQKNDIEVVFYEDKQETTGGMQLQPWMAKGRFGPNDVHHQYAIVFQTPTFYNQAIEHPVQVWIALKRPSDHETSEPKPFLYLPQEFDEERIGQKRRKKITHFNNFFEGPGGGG

The target of the next experiment is GST-Hu-p50 (Homo sapiens, UniProt P19838 7-356).

Substitutions are numbered along the chain they refer to.

Sequence of GST-Hu-p50 (P19838 7-356): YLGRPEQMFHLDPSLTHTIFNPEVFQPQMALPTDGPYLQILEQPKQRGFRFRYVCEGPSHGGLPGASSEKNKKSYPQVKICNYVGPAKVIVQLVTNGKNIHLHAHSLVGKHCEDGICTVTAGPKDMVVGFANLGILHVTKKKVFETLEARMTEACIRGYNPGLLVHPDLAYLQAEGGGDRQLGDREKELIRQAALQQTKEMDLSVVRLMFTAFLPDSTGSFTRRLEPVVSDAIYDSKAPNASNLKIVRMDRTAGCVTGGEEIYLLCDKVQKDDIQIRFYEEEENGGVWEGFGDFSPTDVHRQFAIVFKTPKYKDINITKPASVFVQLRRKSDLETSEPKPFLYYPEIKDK

“CCGATTAACATCAGGGAACCCCCTGATGTTAATCGGGTCTTGATTCGCTTGACGCTGCTG”: the binding signal in the experiment with GST-Ap-NF-kB RHD came out at 13 z-score; in experiment [1] it was 11.8 z-score; in experiment [2] it was 10.7 z-score; in the experiment with GST-Co-NF-kB, 3.7 z-score; with GST-Dm-Relish it was 11 z-score; with GST-Aq-NF-kB it was 11.1 z-score. The binding signal with GST-Hu-p50 amounted to 7.62 z-score.
For “CCGATTAACATCAAGGGGAAAAATGATGTTAATCGGGTCTTGATTCGCTTGACGCTGCTG”, the binding signal with GST-Ap-NF-kB RHD worked out at 6.62 z-score; in experiment [1], 8.51 z-score; in experiment [2], 11 z-score; in the experiment with GST-Co-NF-kB, 9.12 z-score; with GST-Dm-Relish, 4.24 z-score; with GST-Aq-NF-kB, 6.11 z-score. This sequence registered a binding signal with GST-Hu-p50 of 6.67 z-score.
For the sequence “CCGATTAACATCAAACGCCCCCCTGATGTTAATCGGGTCTTGATTCGCTTGACGCTGCTG”, the binding signal turned out to be 4.79 z-score in the experiment with GST-Ap-NF-kB RHD; 4.46 z-score in experiment [1]; 3.85 z-score in experiment [2]; 3.84 z-score with GST-Co-NF-kB; 4.9 z-score in the experiment with GST-Dm-Relish; 5.57 z-score with GST-Aq-NF-kB. Moreover, in the experiment with GST-Hu-p50, the binding signal is 5.03 z-score.
As to “CCGATTAACATCAAAAAAAACCCTGATGTTAATCGGGTCTTGATTCGCTTGACGCTGCTG”, the binding signal in the experiment with GST-Ap-NF-kB RHD turned out to be 5.46 z-score; in experiment [1] it was 6.25 z-score; in experiment [2], 6.4 z-score; with GST-Co-NF-kB, 1.62 z-score; in the experiment with GST-Dm-Relish it was 7.4 z-score; with GST-Aq-NF-kB, 7.35 z-score. In addition, the binding signal with GST-Hu-p50 was 5.56 z-score.
With “CCGATTAACATCACTATACCCCCTGATGTTAATCGGGTCTTGATTCGCTTGACGCTGCTG”, the binding signal was 4.71 z-score with GST-Ap-NF-kB RHD; 2.52 z-score in experiment [1]; 3.85 z-score in experiment [2]; 4.36 z-score with GST-Co-NF-kB; 2.21 z-score in the experiment with GST-Dm-Relish; 2.68 z-score with GST-Aq-NF-kB. This sequence also registered a binding signal with GST-Hu-p50 of 3.41 z-score.
“CCGATTAACATCACCCACCCCCCTGATGTTAATCGGGTCTTGATTCGCTTGACGCTGCTG”: the binding signal turned out to be 3.58 z-score with GST-Ap-NF-kB RHD; 2.85 z-score in experiment [1]; 4.5 z-score in experiment [2]; 3.74 z-score with GST-Co-NF-kB; 4.19 z-score with GST-Dm-Relish; 3.84 z-score with GST-Aq-NF-kB. Moreover, in the experiment with GST-Hu-p50, the binding signal turned out to be 3.99 z-score.
Take “CCGATTAACATCAGGGAAATACCTGATGTTAATCGGGTCTTGATTCGCTTGACGCTGCTG”: the binding signal with GST-Ap-NF-kB RHD came to 6 z-score; in experiment [1], 8.81 z-score; in experiment [2] it was 6.78 z-score; in the experiment with GST-Co-NF-kB it was 3.06 z-score; with GST-Dm-Relish, 8.42 z-score; with GST-Aq-NF-kB it was 9.82 z-score. In the experiment with GST-Hu-p50, the binding signal was 5.57 z-score.
For “CCGATTAACATCAAAAGTACCCCTGATGTTAATCGGGTCTTGATTCGCTTGACGCTGCTG”, the binding signal with GST-Ap-NF-kB RHD stood at 4.78 z-score; in experiment [1] it was 4.21 z-score; in experiment [2], 6.09 z-score; with GST-Co-NF-kB it was 5.19 z-score; with GST-Dm-Relish, 7.17 z-score; in the experiment with GST-Aq-NF-kB, 4.81 z-score. For the same sequence, in the experiment with GST-Hu-p50, the binding signal worked out at 4.42 z-score.
Consider “CCGATTAACATCAATTTCCCCCGTGATGTTAATCGGGTCTTGATTCGCTTGACGCTGCTG”, for which the binding signal in the experiment with GST-Ap-NF-kB RHD came to 7.85 z-score; in experiment [1], 6.59 z-score; in experiment [2], 8.85 z-score; in the experiment with GST-Co-NF-kB, 12.3 z-score; in the experiment with GST-Dm-Relish, 5.65 z-score; with GST-Aq-NF-kB it was 6.15 z-score. In addition, the binding signal with GST-Hu-p50 came to 6.52 z-score.
Turning to “CCGATTAACATCAGGGGGAGGAATGATGTTAATCGGGTCTTGATTCGCTTGACGCTGCTG”, the binding signal was 5.2 z-score with GST-Ap-NF-kB RHD; 4.58 z-score in experiment [1]; 6.46 z-score in experiment [2]; 7.99 z-score in the experiment with GST-Co-NF-kB; 2.99 z-score in the experiment with GST-Dm-Relish; 4.59 z-score with GST-Aq-NF-kB. The sequence further gave a binding signal with GST-Hu-p50 of 4.89 z-score.
As for “CCGATTAACATCAAACAGCCCCCTGATGTTAATCGGGTCTTGATTCGCTTGACGCTGCTG”, the binding signal in the experiment with GST-Ap-NF-kB RHD came out at 3.65 z-score; in experiment [1], 4.11 z-score; in experiment [2] it was 2.49 z-score; with GST-Co-NF-kB, 1.91 z-score; with GST-Dm-Relish, 2.9 z-score; with GST-Aq-NF-kB, 5.29 z-score. In the experiment with GST-Hu-p50, this sequence showed a binding signal of 3.92 z-score.
Turning to “CCGATTAACATCACGAAACCCCCTGATGTTAATCGGGTCTTGATTCGCTTGACGCTGCTG”, the binding signal amounted to 8.57 z-score with GST-Ap-NF-kB RHD; 6.39 z-score in experiment [1]; 7.65 z-score in experiment [2]; 2.69 z-score in the experiment with GST-Co-NF-kB; 8.51 z-score with GST-Dm-Relish; 6.37 z-score with GST-Aq-NF-kB. The binding signal with GST-Hu-p50 worked out at 7.11 z-score.
